Inconclusive results are not listed. Entries that show only a call come without a potency. Values without a mark were called inactive. Activity calls are given as the source filed them. Calls come from the whole dose curve; as a rule, active = well fitted cell-killing curve with a large enough effect in the repeat runs; inconclusive = weak or mixed curves, or effect the other way; inactive = flat fitted curve, though single readings scatter.

The nature of this assay: qHTS assay to identify small molecule antagonists of the estrogen receptor alpha (ER-alpha) signaling pathway using the BG1 cell line in the presence of 0.1 nM 17-beta-estradiol - cell viability counter screen (AID 1259241). Note: nearly all actives have a fitted effect of over 40% in size. The following applies: VM7Luc4E2 (BG1) viability, CellTiter-Fluor protease, 22 h, 0.1 nM estradiol agonist added; series mostly up to 92.4 µM. An outline of the steps: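 CellTiter-Fluor read (30 min, 37C) on ER-alpha/ERE-luc VM7Luc4E2 cells; 22 hr compound treatment; agonist 0.1 nM E2 final; same-well multiplex.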
In the case of `CC(C)c1ccccc1`, the Potency result is “inactive”.
On the same count and under the same terms, the result for `CC(C)CCCCCCc1ccc(OCCOCCO)cc1` reads “inactive”.
On the same count and under the same terms, next, `Cc1ccsc1C(=CCCN1CCC[C@@H](C(=O)O)C1)c1sccc1C`: “inactive”; `Cc1ncc(CO)c(CN)c1O`: “inactive”.
On to `CC(CNC1CCCCC1)OC(=O)c1ccccc1` (centres undefined), for which the Potency entry is “inactive”.
In the case of `COc1ccc(S(=O)(=O)Nc2nnc(CC(C)C)s2)cc1`, the Potency entry was “inactive”.
As for `Cn1cnc2c(F)c(Nc3ccc(Br)cc3Cl)c(C(=O)NOCCO)cc21`, the Potency entry was “inactive”.
The same measure, in the same setting: next, `CO[C@@]1(NC(=O)CSCC#N)C(=O)N2C(C(=O)O)=C(CSc3nnnn3C)CS[C@@H]21`: “inactive”.
In the case of `C[C@@H]1CN(c2c(F)c(F)c3c(=O)c(C(=O)O)cn(C4CC4)c3c2F)C[C@H](C)N1`, the activity change, negative = cytotoxicity is 13.3% [at 19 µM].
Take `CC(=O)N(CC(O)CN(C(C)=O)c1c(I)c(C(=O)NCC(O)CO)c(I)c(C(=O)NCC(O)CO)c1I)c1c(I)c(C(=O)NCC(O)CO)c(I)c(C(=O)NCC(O)CO)c1I` (centres undefined): the Potency entry is “inactive”.
Still for that read-out and setting: next, `CC(C)(C)c1cccc(O)c1`: “inactive”; `C[C@@H](N)C(=O)O`: “inactive”.
As for `CCC(=O)O[C@]1(C(=O)SCF)[C@H](C)C[C@H]2[C@@H]3C[C@H](F)C4=CC(=O)C=C[C@]4(C)[C@@]3(F)[C@@H](O)C[C@@]21C`, the Potency entry was “inactive”.
For the molecule `Cc1c(C(=O)NCCO)[n+](=O)c2ccccc2n1[O-]`, the Potency entry was “inactive”.
On the same count and under the same terms, next, `C=Cc1ccccc1`: “inactive”; `CCCNC(C)C(=O)Nc1c(C)csc1C(=O)OC` (centres undefined): “inactive”.
Turning to `CCN(CC)CCNC(=O)COc1ccc(Cl)cc1`, the Potency entry is “inactive”.
The same measure, in the same setting: next, `CC(=O)OC(C)OC(C)=O`: “inactive”.
On to `CN(C)Cc1ccccc1`, for which the Potency result was “inactive”.

For the origin of these results see PubChem BioAssay (Tox21).
